According to PubChem BioAssay (NCI):
Values joined by “and” are separate entries in the source; they are usually repeats but may differ in a detail not shown here. Equal entries are not always repeated. About 83,000 compounds went through this panel and 20% of them were active in at least one assay; those are over-represented in the sample as a whole.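 Single-concentration screen, 48 h exposure, 96-well plates. Endpoint: percent growth. Below 10 = active.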 A number with no mark means an inactive call. Active and inactive are the calls of the source. Starred links: 1 amine or outer side, 2 acyl side, 3 side chain; linkers in the order of their positions; H or OH if unused. Positions of bridges follow the written chain, without caps; N, C: chain ends. Non-standard residues stand in square brackets, D forms with d. Residues, ends and D or L forms follow the SMILES beside them. Chains are numbered I, II in the order given. Actinocin(9to1) = Cc1c2oc3c(C)ccc(C(=O)[*:1])c3nc-2c(C(=O)[*:2])c(N)c1=O; aThr = C[C@H](O)[C@H](N)C(=O)O; NMeV = CN[C@H](C(=O)O)C(C)C; Sar = CNCC(=O)O

Columns and labels:
Experiment in all cases: NCI-60 one-dose screen, 48 h (100 = growth as untreated, 0 = no growth, -100 = all killed)
OVCAR-8 ovarian = tested on: OVCAR-8 ovarian
OVCAR-4 ovarian = tested on: OVCAR-4 ovarian
SK-OV-3 ovarian = tested on: SK-OV-3 ovarian
IGROV1 ovarian = tested on: IGROV1 ovarian
OVCAR-3 ovarian = tested on: OVCAR-3 ovarian
HS 578T breast = tested on: HS 578T breast
NCI/ADR-RES ovarian = tested on: NCI/ADR-RES ovarian
T-47D breast = tested on: T-47D breast
BT-549 breast = tested on: BT-549 breast
MDA-MB-435 melanoma = tested on: MDA-MB-435 melanoma

`COc1cc(C(C)(C)C)cc(OC)c1C(O)(c1c(OC)cc(C(C)(C)C)cc1OC)c1c(OC)cc(C(C)(C)C)cc1OC` was tested, and the growth (OVCAR-8 ovarian; 10 µM) was -64.3% (active), the growth (OVCAR-4 ovarian; 10 µM) was -99.6% (active) and the growth (SK-OV-3 ovarian; 10 µM) was -86.7% (active). For the same compound, the growth (IGROV1 ovarian; 10 µM) was 2.83% (active), the growth (OVCAR-3 ovarian; 10 µM) was -94.1% (active) and the growth (HS 578T breast; 10 µM) was -33.3% (active). The growth (NCI/ADR-RES ovarian; 10 µM) was -56.8% (active), the growth (T-47D breast; 10 µM) was -30.2% (active) and the growth (BT-549 breast; 10 µM) was -58.9% (active). The growth (MDA-MB-435 melanoma; 10 µM) was -45.3% (active).
With `O=c1[nH]cc(F)c(=O)[nH]1` the growth (OVCAR-8 ovarian; 10 µM) was 53.1%, the growth (OVCAR-8 ovarian; 50 µM) was 46.7% and the growth (OVCAR-4 ovarian; 10 µM) was 72.6% and 107%. The growth (OVCAR-4 ovarian; 25 µM) was 59.4%, the growth (OVCAR-4 ovarian; 50 µM) was 68.5% and the growth (SK-OV-3 ovarian; 10 µM) was 70% and 74.7%. The growth (SK-OV-3 ovarian; 25 µM) was 77.5%, the growth (IGROV1 ovarian; 10 µM) was 54.3% and 44.1% and the growth (IGROV1 ovarian; 25 µM) was 51.2%. For the same compound, the growth (IGROV1 ovarian; 50 µM) was 46.2%, the growth (OVCAR-3 ovarian; 10 µM) was 52.5% and 72.2% and the growth (OVCAR-3 ovarian; 25 µM) was 47.4%. For the same compound, the growth (OVCAR-3 ovarian; 50 µM) was 31%, the growth (HS 578T breast; 10 µM) was 99% and the growth (HS 578T breast; 25 µM) was -10.8% (active). The growth (HS 578T breast; 50 µM) was 58.8%, the growth (NCI/ADR-RES ovarian; 10 µM) was 67.2% and 63.5% and the growth (NCI/ADR-RES ovarian; 25 µM) was 47.6%. The growth (NCI/ADR-RES ovarian; 50 µM) was 56.5%, the growth (T-47D breast; 10 µM) was 64.4% and 52.8% and the growth (T-47D breast; 25 µM) was 56.7%. For the same compound, the growth (BT-549 breast; 10 µM) was 57.2% and 54.6%, the growth (BT-549 breast; 25 µM) was 37.8% and the growth (BT-549 breast; 50 µM) was 60.6%. For the same compound, the growth (MDA-MB-435 melanoma; 10 µM) was 42.3% and 50.9%, the growth (MDA-MB-435 melanoma; 25 µM) was 36.6% and the growth (MDA-MB-435 melanoma; 50 µM) was 42.2%.
`Nc1ccc2cc(Br)c3ccccc3c2c1` gave a growth (OVCAR-8 ovarian; 10 µM) of 84.8%, a growth (OVCAR-4 ovarian; 10 µM) of 56.7% and a growth (SK-OV-3 ovarian; 10 µM) of 81.1%. The growth (IGROV1 ovarian; 10 µM) was 82.2%, the growth (OVCAR-3 ovarian; 10 µM) was 74.6% and the growth (NCI/ADR-RES ovarian; 10 µM) was 67.2%. The growth (T-47D breast; 10 µM) was 28.8%, the growth (BT-549 breast; 10 µM) was 68.9% and the growth (MDA-MB-435 melanoma; 10 µM) was 66%.
With `N#C/C(=C1C=C/C(=N\O)C(Cl)=C\1)c1ccccc1` the growth (OVCAR-8 ovarian; 10 µM) was 43.2%, the growth (OVCAR-4 ovarian; 10 µM) was 57% and the growth (SK-OV-3 ovarian; 10 µM) was 37.5%. The growth (IGROV1 ovarian; 10 µM) was 53%, the growth (OVCAR-3 ovarian; 10 µM) was 39.6% and the growth (HS 578T breast; 10 µM) was 56.2%. The growth (NCI/ADR-RES ovarian; 10 µM) was 34%, the growth (T-47D breast; 10 µM) was 43.3% and the growth (BT-549 breast; 10 µM) was 110%. For the same compound, the growth (MDA-MB-435 melanoma; 10 µM) was -43% (active).
Work on `CN1CCN(c2ccc3nc(-c4ccc5nc(-c6ccc(O)cc6)[nH]c5c4)[nH]c3c2)CC1` yielded a growth (OVCAR-4 ovarian; 10 µM) of 89.8%, a growth (SK-OV-3 ovarian; 10 µM) of 84.4% and a growth (IGROV1 ovarian; 10 µM) of 112%. For the same compound, the growth (OVCAR-3 ovarian; 10 µM) was 66.4%, the growth (NCI/ADR-RES ovarian; 10 µM) was 130% and the growth (T-47D breast; 10 µM) was 39.2%. It also gave a growth (BT-549 breast; 10 µM) of 97.9% and a growth (MDA-MB-435 melanoma; 10 µM) of 52.5%.
`CCCCCCCCCCCCCCCCCN` showed a growth (OVCAR-8 ovarian; 10 µM) of 104%, a growth (OVCAR-4 ovarian; 10 µM) of 102% and a growth (SK-OV-3 ovarian; 10 µM) of 96.8%. For the same compound, the growth (IGROV1 ovarian; 10 µM) was 107%, the growth (OVCAR-3 ovarian; 10 µM) was 108% and the growth (HS 578T breast; 10 µM) was 103%. For the same compound, the growth (NCI/ADR-RES ovarian; 10 µM) was 115%, the growth (T-47D breast; 10 µM) was 101% and the growth (BT-549 breast; 10 µM) was 106%. The growth (MDA-MB-435 melanoma; 10 µM) was 99.5%.
With `Cc1cnc(/C=N\NC(N)=S)c2cccc(N)c12` the growth (OVCAR-8 ovarian; 10 µM) was 17.7%, the growth (OVCAR-4 ovarian; 10 µM) was 31.9% and the growth (SK-OV-3 ovarian; 10 µM) was 22.9%. The growth (OVCAR-3 ovarian; 10 µM) was 0.342% (active), the growth (HS 578T breast; 10 µM) was 69.1% and the growth (NCI/ADR-RES ovarian; 10 µM) was 10.9%. For the same compound, the growth (T-47D breast; 10 µM) was 9.76% (active) and the growth (MDA-MB-435 melanoma; 10 µM) was 27.8%.
With `O=C(/C(=C/c1ccccc1)CBr)c1ccccc1` the growth (OVCAR-8 ovarian; 10 µM) was 86.1%, the growth (OVCAR-4 ovarian; 10 µM) was 80.3% and the growth (SK-OV-3 ovarian; 10 µM) was 112%. It also gave a growth (IGROV1 ovarian; 10 µM) of 90.9%, a growth (OVCAR-3 ovarian; 10 µM) of 66.1% and a growth (HS 578T breast; 10 µM) of 82.9%. It also gave a growth (NCI/ADR-RES ovarian; 10 µM) of 81.4%, a growth (T-47D breast; 10 µM) of 77.5% and a growth (BT-549 breast; 10 µM) of 112%. The growth (MDA-MB-435 melanoma; 10 µM) was 64%.
In the case of `Cc1cc(NCCCN(C)C)c2ccc3c(ccc4c(NCCCN(C)C)cc(C)nc43)c2n1`, the growth (OVCAR-8 ovarian; 10 µM) is reported as -24.6% (active), the growth (OVCAR-4 ovarian; 10 µM) is reported as -33.7% (active) and the growth (SK-OV-3 ovarian; 10 µM) is reported as -39.4% (active). The growth (IGROV1 ovarian; 10 µM) was -73.4% (active), the growth (OVCAR-3 ovarian; 10 µM) was -58.3% (active) and the growth (HS 578T breast; 10 µM) was -42.7% (active). For the same compound, the growth (NCI/ADR-RES ovarian; 10 µM) was -10.4% (active), the growth (T-47D breast; 10 µM) was -34.2% (active) and the growth (BT-549 breast; 10 µM) was -91.4% (active). The growth (MDA-MB-435 melanoma; 10 µM) was -99.1% (active).
`Cc1c2oc3c(C)ccc(C(=O)N[C@@H]4C(=O)N[C@H](C(C)C)C(=O)N5CCC[C@H]5C(=O)N(C)CC(=O)N(C)[C@@H](C(C)C)C(=O)O[C@H]4C)c3nc-2c(C(=O)N[C@@H]2C(=O)N[C@H](C(C)C)C(=O)N3CCC[C@H]3C(=O)N(C)CC(=O)N(C)[C@@H](C(C)C)C(=O)O[C@H]2C)c(N)c1=O` (I: [aThr][dV]P[Sar][NMeV] / II: [aThr][dV]P[Sar][NMeV]; ester I:1-I:C, II:1-II:C; linker I:N-II:N via Actinocin(9to1)) was tested, and the growth (OVCAR-4 ovarian; 0.0025 µM) was 50.3%, the growth (OVCAR-4 ovarian; 10 µM) was -8.21% (active) and the growth (SK-OV-3 ovarian; 0.0025 µM) was 92.8%. For the same compound, the growth (SK-OV-3 ovarian; 10 µM) was 14.8%, the growth (IGROV1 ovarian; 0.0025 µM) was 35.5% and the growth (IGROV1 ovarian; 10 µM) was -27.7% (active). The growth (OVCAR-3 ovarian; 0.0025 µM) was 70%, the growth (OVCAR-3 ovarian; 10 µM) was 5.84% (active) and the growth (HS 578T breast; 0.0025 µM) was -10.9% (active). The growth (NCI/ADR-RES ovarian; 0.0025 µM) was 96.7%, the growth (NCI/ADR-RES ovarian; 10 µM) was -39.5% (active) and the growth (T-47D breast; 0.0025 µM) was 53.6%. The growth (T-47D breast; 10 µM) was -13.8% (active), the growth (BT-549 breast; 0.0025 µM) was 27.5% and the growth (BT-549 breast; 10 µM) was -45.4% (active). For the same compound, the growth (MDA-MB-435 melanoma; 0.0025 µM) was 41.6% and the growth (MDA-MB-435 melanoma; 10 µM) was -93.8% (active).
In the case of `BrC/C=C/C[P+](c1ccccc1)(c1ccccc1)c1ccccc1`, the growth (OVCAR-8 ovarian; 10 µM) is reported as 28.3%, the growth (OVCAR-4 ovarian; 10 µM) is reported as 98.8% and the growth (SK-OV-3 ovarian; 10 µM) is reported as 95.5%. For the same compound, the growth (IGROV1 ovarian; 10 µM) was 83.8%, the growth (OVCAR-3 ovarian; 10 µM) was 32.4% and the growth (HS 578T breast; 10 µM) was 92.4%. It also gave a growth (NCI/ADR-RES ovarian; 10 µM) of 96.7%, a growth (T-47D breast; 10 µM) of 10.7% and a growth (BT-549 breast; 10 µM) of 57.1%. The growth (MDA-MB-435 melanoma; 10 µM) was 28.4%.
For `CSc1ccc2c(c1)C(N1CCN(C)CC1)Cc1ccccc1S2` (centres undefined), the growth (OVCAR-8 ovarian; 10 µM) was 67.9%, the growth (OVCAR-4 ovarian; 10 µM) was 36.1% and the growth (SK-OV-3 ovarian; 10 µM) was 86.2%. The growth (IGROV1 ovarian; 10 µM) was 20.8%, the growth (OVCAR-3 ovarian; 10 µM) was 61.4% and the growth (HS 578T breast; 10 µM) was 39.8%. For the same compound, the growth (NCI/ADR-RES ovarian; 10 µM) was 49.2%, the growth (T-47D breast; 10 µM) was 43.3% and the growth (BT-549 breast; 10 µM) was 63.1%. The growth (MDA-MB-435 melanoma; 10 µM) was 7.17% (active).
Work on `CN(C)CCC(=O)c1c[nH]c2ccccc12` yielded a growth (OVCAR-8 ovarian; 10 µM) of 112%, a growth (OVCAR-4 ovarian; 10 µM) of 111% and a growth (SK-OV-3 ovarian; 10 µM) of 96.6%. For the same compound, the growth (IGROV1 ovarian; 10 µM) was 106%, the growth (OVCAR-3 ovarian; 10 µM) was 110% and the growth (HS 578T breast; 10 µM) was 106%. It also gave a growth (NCI/ADR-RES ovarian; 10 µM) of 110%, a growth (T-47D breast; 10 µM) of 84.1% and a growth (BT-549 breast; 10 µM) of 121%. For the same compound, the growth (MDA-MB-435 melanoma; 10 µM) was 107%.
`S=c1[nH]nc(Cc2ccccc2)c(=S)[nH]1` gave a growth (OVCAR-8 ovarian; 10 µM) of 104%, a growth (OVCAR-4 ovarian; 10 µM) of 98% and a growth (SK-OV-3 ovarian; 10 µM) of 99.6%. For the same compound, the growth (IGROV1 ovarian; 10 µM) was 102%, the growth (OVCAR-3 ovarian; 10 µM) was 95.4% and the growth (HS 578T breast; 10 µM) was 101%. The growth (NCI/ADR-RES ovarian; 10 µM) was 100%, the growth (T-47D breast; 10 µM) was 90.4% and the growth (BT-549 breast; 10 µM) was 109%. The growth (MDA-MB-435 melanoma; 10 µM) was 106%.
